Legend:
Assay in all cases: DAPPL (digital affinity profiling via proximity ligation, sequencing); 10 mM Tris-HCl pH 7.5, 50 mM NaCl, 1 mM DTT, 4% glycerol, room temperature, 30 min; GST-TFs on glutathione beads, 16-mer random dsDNA library, 0.1% formaldehyde crosslink after washing; high values mean tight binding
Conditions in all cases: protein: recombinant; tags: N-terminal GST; dsDNA, one strand shown
[1] = molecular target: T1, FLI1 (Homo sapiens, UniProt Q01543 1-452)
T1 sequence: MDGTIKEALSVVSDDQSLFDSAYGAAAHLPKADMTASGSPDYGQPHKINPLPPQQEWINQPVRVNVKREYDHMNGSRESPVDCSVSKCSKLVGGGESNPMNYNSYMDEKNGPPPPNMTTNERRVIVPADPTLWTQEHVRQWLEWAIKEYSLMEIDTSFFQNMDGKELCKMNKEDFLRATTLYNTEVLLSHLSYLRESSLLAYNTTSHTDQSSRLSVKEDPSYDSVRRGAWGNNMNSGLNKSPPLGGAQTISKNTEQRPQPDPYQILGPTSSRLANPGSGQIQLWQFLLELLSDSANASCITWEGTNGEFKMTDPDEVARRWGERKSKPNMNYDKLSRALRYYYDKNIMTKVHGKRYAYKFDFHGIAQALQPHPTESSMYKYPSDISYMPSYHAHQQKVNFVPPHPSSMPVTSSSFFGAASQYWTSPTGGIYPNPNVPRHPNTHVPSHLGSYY
In short: (§1)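 Human transcription factors fused to GST were expressed in yeast, captured on glutathione beads, given DNA barcodes and pooled with a GST-only negative control. Pools were incubated with 200 nmole of a 16-mer random double-stranded DNA library in Tris/NaCl/DTT/glycerol buffer at room temperature for 30 min. They were then washed, crosslinked with 0.1% formaldehyde, proximity-ligated (BsaI/T4 ligase, 1 h, 37 °C), PCR-amplified and sequenced on an Illumina NextSeq500. Binding signal is each 6-mer's read frequency for a factor divided by its frequency for the GST control.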

[2] = molecular target: T2, ELK1 (Homo sapiens, UniProt P19419 1-428)
T2 sequence: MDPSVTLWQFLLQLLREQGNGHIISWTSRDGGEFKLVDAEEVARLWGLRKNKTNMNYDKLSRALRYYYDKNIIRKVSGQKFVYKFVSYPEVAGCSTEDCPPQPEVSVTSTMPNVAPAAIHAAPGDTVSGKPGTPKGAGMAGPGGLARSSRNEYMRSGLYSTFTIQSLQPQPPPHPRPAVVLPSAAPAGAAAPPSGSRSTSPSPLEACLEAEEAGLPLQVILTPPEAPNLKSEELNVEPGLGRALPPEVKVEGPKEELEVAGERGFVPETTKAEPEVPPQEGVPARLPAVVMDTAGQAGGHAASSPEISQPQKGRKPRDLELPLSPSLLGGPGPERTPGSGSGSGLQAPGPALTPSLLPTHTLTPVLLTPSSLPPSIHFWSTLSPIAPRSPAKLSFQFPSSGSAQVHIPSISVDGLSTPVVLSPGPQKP
In short: as §1

[3] = molecular target: T3, GABPA (Homo sapiens, UniProt Q06546 1-454)
T3 sequence: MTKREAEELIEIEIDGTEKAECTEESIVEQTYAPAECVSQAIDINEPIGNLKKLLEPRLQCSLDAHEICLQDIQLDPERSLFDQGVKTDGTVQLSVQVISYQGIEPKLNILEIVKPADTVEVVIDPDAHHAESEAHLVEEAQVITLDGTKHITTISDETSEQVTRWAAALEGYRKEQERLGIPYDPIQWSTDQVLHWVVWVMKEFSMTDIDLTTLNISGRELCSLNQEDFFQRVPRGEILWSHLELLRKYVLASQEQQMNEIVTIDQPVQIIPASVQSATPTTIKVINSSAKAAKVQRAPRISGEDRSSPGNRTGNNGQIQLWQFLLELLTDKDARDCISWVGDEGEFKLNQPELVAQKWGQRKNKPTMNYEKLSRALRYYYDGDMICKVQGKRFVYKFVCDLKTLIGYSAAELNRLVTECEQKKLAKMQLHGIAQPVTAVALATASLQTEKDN
In short: as §1

[4] = molecular target: T4, ERG (Homo sapiens, UniProt P11308 1-479)
T4 sequence: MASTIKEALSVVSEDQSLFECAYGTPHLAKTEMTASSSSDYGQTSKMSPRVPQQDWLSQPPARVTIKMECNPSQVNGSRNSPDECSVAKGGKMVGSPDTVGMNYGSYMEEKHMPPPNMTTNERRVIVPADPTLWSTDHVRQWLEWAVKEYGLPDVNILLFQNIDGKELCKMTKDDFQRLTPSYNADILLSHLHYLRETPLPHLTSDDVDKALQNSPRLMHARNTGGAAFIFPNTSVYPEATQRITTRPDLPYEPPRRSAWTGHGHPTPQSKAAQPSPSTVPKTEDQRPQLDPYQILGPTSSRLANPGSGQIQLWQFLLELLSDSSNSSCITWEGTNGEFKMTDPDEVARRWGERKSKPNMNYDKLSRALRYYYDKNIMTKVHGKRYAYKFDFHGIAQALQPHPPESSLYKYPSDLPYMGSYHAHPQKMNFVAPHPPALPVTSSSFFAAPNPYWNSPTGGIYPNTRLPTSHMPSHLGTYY
In short: as §1

[5] = molecular target: ELF1 (Homo sapiens, UniProt P32519 1-619)
ELF1, sequence (P32519 whole entry): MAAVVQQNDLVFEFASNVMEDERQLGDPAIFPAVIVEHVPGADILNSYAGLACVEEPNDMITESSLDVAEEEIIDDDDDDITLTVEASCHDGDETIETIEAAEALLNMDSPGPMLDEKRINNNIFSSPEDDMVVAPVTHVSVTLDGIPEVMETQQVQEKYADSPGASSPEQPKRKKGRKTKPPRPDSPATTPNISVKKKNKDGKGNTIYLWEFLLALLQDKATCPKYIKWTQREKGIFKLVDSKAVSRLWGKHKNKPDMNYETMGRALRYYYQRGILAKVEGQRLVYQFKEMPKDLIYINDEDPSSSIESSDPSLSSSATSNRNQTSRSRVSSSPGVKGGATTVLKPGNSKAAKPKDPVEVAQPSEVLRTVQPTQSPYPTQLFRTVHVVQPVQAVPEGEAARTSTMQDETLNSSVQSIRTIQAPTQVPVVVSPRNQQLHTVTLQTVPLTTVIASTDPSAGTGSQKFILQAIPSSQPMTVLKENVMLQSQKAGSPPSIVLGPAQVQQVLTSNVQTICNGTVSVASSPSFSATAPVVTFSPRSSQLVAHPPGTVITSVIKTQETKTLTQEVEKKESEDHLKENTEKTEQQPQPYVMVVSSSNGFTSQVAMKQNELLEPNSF
In short: as §1

[6] = molecular target: SPIB (Homo sapiens, UniProt Q01892 1-262)
SPIB, sequence (Q01892 whole entry): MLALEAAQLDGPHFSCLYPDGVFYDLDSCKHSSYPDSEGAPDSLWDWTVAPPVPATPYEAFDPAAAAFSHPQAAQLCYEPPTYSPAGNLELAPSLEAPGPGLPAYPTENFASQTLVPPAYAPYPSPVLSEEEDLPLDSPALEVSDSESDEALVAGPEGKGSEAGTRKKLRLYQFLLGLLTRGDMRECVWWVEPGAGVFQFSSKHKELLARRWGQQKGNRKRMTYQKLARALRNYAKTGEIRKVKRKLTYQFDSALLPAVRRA
In short: as §1

[7] = molecular target: T5, SPIC (Homo sapiens, UniProt Q8N5J4 1-248)
T5 sequence: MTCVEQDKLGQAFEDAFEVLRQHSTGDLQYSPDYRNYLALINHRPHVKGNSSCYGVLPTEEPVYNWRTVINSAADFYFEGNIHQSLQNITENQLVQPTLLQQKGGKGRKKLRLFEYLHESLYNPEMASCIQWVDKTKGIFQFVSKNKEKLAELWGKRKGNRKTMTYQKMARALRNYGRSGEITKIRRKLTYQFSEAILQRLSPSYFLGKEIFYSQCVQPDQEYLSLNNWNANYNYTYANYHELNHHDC
In short: as §1

[8] = molecular target: ELF4 (Homo sapiens, UniProt Q99607 1-663)
ELF4, sequence (Q99607 whole entry): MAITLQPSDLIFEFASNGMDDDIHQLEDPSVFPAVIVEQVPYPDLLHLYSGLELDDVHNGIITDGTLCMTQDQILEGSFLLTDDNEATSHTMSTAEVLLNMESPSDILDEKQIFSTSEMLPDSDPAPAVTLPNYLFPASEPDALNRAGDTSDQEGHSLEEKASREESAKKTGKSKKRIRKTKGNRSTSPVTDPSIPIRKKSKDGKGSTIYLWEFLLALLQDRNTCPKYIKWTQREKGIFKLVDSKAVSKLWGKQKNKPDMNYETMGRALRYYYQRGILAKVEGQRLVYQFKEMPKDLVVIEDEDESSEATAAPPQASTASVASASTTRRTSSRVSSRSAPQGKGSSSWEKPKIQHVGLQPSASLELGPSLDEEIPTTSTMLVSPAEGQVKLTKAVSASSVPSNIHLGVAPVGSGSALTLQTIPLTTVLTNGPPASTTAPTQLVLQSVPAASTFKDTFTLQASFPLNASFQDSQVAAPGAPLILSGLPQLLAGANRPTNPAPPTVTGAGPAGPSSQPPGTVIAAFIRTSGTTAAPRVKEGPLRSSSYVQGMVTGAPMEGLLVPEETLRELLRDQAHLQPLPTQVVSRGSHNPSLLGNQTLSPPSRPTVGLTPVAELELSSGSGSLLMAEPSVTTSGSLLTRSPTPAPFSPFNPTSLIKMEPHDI
In short: as §1

[9] = molecular target: T6, ELK4 (Homo sapiens, UniProt P28324-2 1-405)
T6 sequence: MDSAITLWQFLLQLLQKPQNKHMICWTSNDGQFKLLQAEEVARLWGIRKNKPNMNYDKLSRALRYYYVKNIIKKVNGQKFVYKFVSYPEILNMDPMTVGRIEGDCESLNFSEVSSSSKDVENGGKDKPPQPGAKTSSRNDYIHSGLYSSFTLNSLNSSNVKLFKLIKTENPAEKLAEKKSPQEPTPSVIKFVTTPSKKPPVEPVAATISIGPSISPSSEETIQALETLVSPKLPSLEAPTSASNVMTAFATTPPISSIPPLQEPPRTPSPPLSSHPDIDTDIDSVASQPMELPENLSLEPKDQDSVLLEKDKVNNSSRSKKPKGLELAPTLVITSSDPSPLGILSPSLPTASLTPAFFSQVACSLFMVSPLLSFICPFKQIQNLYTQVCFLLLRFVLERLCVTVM
In short: as §1

Question: For TCAATC, which binding signal [1] is on record?
Answer: 1.08 fold enrichment (6-mer frequency, TF over GST control)

Question: And the binding signal [2]?
Answer: 1.08 fold enrichment (6-mer frequency, TF over GST control)

Question: And the binding signal [3]?
Answer: 1.13 fold enrichment (6-mer frequency, TF over GST control)

Question: And the binding signal [4]?
Answer: 1.04 fold enrichment (6-mer frequency, TF over GST control)

Question: And the binding signal [5]?
Answer: 1.07 fold enrichment (6-mer frequency, TF over GST control)

Question: What about the binding signal [6] of the same sequence?
Answer: 1.04 fold enrichment (6-mer frequency, TF over GST control)

Question: And the binding signal [7]?
Answer: 1.1 fold enrichment (6-mer frequency, TF over GST control)

Question: What about the binding signal [8] of the same sequence?
Answer: 1.06 fold enrichment (6-mer frequency, TF over GST control)

Question: What about the binding signal [9] of the same sequence?
Answer: 1.03 fold enrichment (6-mer frequency, TF over GST control)

Reference: publication PMC7862700, “An all-to-all approach to the identification of sequence-specific readers for epigenetic DNA modifications on cytosine”
